# Experimental data reported in PubChem BioAssay (EPA / NIEHS).
# Calls of active or inactive are those of the source. The calls were made as follows: active = hit-call score of the fitted dose curve at least 0.9, where 1 is the maximum; inactive = score below 0.9.
# Read-out: Keratin 19 (KRT19), KRT19 (gene 3880)
# Assay: LTEA_HepaRG_KRT19: Life Technologies and Expression Analysis (LTEA) Assay for Keratin 19 (KRT19) using HepaRG (AID 2283512)
# Conditions: mRNA level, 48 h; actives raise or lower the signal
# Method in brief: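 Differentiated human HepaRG cells, plated 48 h, were exposed in duplicate for 48 h in serum-free induction medium to eight half-log concentrations up to 100 uM in 0.5% DMSO. KRT19 mRNA was quantified by qRT-PCR, normalized to ACTB, GAPDH and POLR2A, and fitted bidirectionally versus DMSO.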
Compound,outcome,AC50
COC(=O)c1c(C(F)F)nc(C(F)(F)F)c(C2=NCCS2)c1CC(C)C,inactive,–
Cn1c(-c2ccccc2)cc(-c2ccccc2)[n+]1C,–,24 µM (active)
COC(=O)NS(=O)(=O)c1ccc(N)cc1,inactive,–
CC(C)Nc1nc(Cl)nc(NC(C)C)n1,inactive,–
COC(=O)NC(=S)Nc1ccccc1NC(=S)NC(=O)OC,inactive,–
Clc1cccc(C(Cl)(Cl)Cl)n1,inactive,–
COP(=S)(OC)Oc1ccc([N+](=O)[O-])c(C)c1,inactive,–
CCOP(=S)(OCC)Oc1nc(Cl)n(C(C)C)n1,inactive,–
COc1cc(Cl)c(OC)cc1Cl,inactive,–
CCCCC(O)(Cn1cncn1)c1ccc(Cl)cc1Cl (stereo not given),inactive,–
O=C(Nc1ccccc1-c1ccc(Cl)cc1)c1cccnc1Cl,inactive,–
CCNC(=O)NC(=O)C(C#N)=NOC,inactive,–
CCN(CC)C(=O)C(C)Oc1cccc2ccccc12 (stereo not given),–,50 µM (active)
CC1(C)CON(Cc2ccccc2Cl)C1=O,inactive,–
CCOc1nc(C(Cl)(Cl)Cl)ns1,inactive,–
CN=C=S,inactive,–
C=C(C)CN(CC)c1c([N+](=O)[O-])cc(C(F)(F)F)cc1[N+](=O)[O-],inactive,–

Compound,outcome,AC50
Nc1c(Cl)c(Cl)nc(C(=O)O)c1Cl,inactive,–
CC1(C)C(C=C(Cl)Cl)C1C(=O)OC(C#N)c1cccc(Oc2ccccc2)c1 (stereo not given),inactive,–
Cc1cnc(C2=NC(C)(C(C)C)C(=O)N2)c(C(=O)O)c1 (stereo not given),inactive,–
CSC(=O)c1c(C(F)F)nc(C(F)(F)F)c(C(=O)SC)c1CC(C)C,inactive,–
CCOc1cc(C(C)(C)C)ccc1C1COC(c2c(F)cccc2F)=N1 (stereo not given),–,4.11 µM (active)
COC(=O)N(C(=O)N1CO[C@@]2(C(=O)OC)Cc3cc(Cl)ccc3C2=N1)c1ccc(OC(F)(F)F)cc1,–,16.9 µM (active)
CC(C)N1C(=O)c2ccccc2NS1(=O)=O,inactive,–
CCCC(=NOCC)C1=C(O)CC(CC(C)SCC)CC1=O (stereo not given),inactive,–
C=CCOC(=O)C(C)(C)OC(=O)c1cc(-n2c(=O)cc(C(F)(F)F)n(C)c2=O)ccc1Cl,inactive,–
CC(C)Oc1cccc(NC(=O)c2ccccc2C(F)(F)F)c1,–,34.1 µM (active)
CC(C)NC(=O)N1CC(=O)N(c2cc(Cl)cc(Cl)c2)C1=O,–,20.3 µM (active)
CC(C)(C)C(=O)C(Oc1ccc(Cl)cc1)n1cncn1 (stereo not given),inactive,–
CC1(C)CCC(=Cc2ccc(Cl)cc2)C1(O)Cn1cncn1 (stereo not given),inactive,–
COCC(=O)N(c1c(C)cccc1C)C(C)C(=O)OC (stereo not given),inactive,–
CCOc1nc(F)cc2nc(S(=O)(=O)Nc3c(Cl)cccc3Cl)nn12,–,9.92 µM (active)
COP(=O)(OC)O/C(C)=C/C(=O)N(C)C,inactive,–
CC(C)N1C(=O)N(c2ccccc2)CSC1=NC(C)(C)C,–,50 µM (active)

# Read-out: JUN Transcription Factor, JUN (gene 3725)
# Assay: LTEA_HepaRG_JUN: Life Technologies and Expression Analysis (LTEA) Assay for JUN Transcription Factor using HepaRG (AID 2283513)
# Conditions: mRNA level, 48 h; actives raise or lower the signal
# Method in brief: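 Read-out is JUN transcript level by TaqMan qRT-PCR, normalized to ACTB, GAPDH and POLR2A, after 48 h chemical treatment of HepaRG cells. Concentration-response spanned eight half-log points up to 100 uM in 0.5% DMSO.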
Compound,outcome,AC50
COCC(C)N(C(=O)CCl)c1c(C)csc1C (stereo not given),inactive,–
COC(=O)c1c(C(F)F)nc(C(F)(F)F)c(C2=NCCS2)c1CC(C)C,inactive,–
Cn1c(-c2ccccc2)cc(-c2ccccc2)[n+]1C,inactive,–
COC(=O)NS(=O)(=O)c1ccc(N)cc1,inactive,–
CC(C)Nc1nc(Cl)nc(NC(C)C)n1,inactive,–
COC(=O)NC(=S)Nc1ccccc1NC(=S)NC(=O)OC,inactive,–
Clc1cccc(C(Cl)(Cl)Cl)n1,inactive,–
COP(=S)(OC)Oc1ccc([N+](=O)[O-])c(C)c1,inactive,–
CCOP(=S)(OCC)Oc1nc(Cl)n(C(C)C)n1,inactive,–
COc1cc(Cl)c(OC)cc1Cl,inactive,–
CCCCC(O)(Cn1cncn1)c1ccc(Cl)cc1Cl (stereo not given),inactive,–
CNC(=O)N(C)c1nnc(C(C)(C)C)s1,inactive,–
O=C(Nc1ccccc1-c1ccc(Cl)cc1)c1cccnc1Cl,inactive,–
CCNC(=O)NC(=O)C(C#N)=NOC,inactive,–
CCN(CC)C(=O)C(C)Oc1cccc2ccccc12 (stereo not given),inactive,–
CC1(C)CON(Cc2ccccc2Cl)C1=O,inactive,–
CCOc1nc(C(Cl)(Cl)Cl)ns1,–,1.89 µM (active)
CN=C=S,inactive,–

Compound,outcome,AC50
C=C(C)CN(CC)c1c([N+](=O)[O-])cc(C(F)(F)F)cc1[N+](=O)[O-],inactive,–
Nc1c(Cl)c(Cl)nc(C(=O)O)c1Cl,inactive,–
CC1(C)C(C=C(Cl)Cl)C1C(=O)OC(C#N)c1cccc(Oc2ccccc2)c1 (stereo not given),inactive,–
Cc1cnc(C2=NC(C)(C(C)C)C(=O)N2)c(C(=O)O)c1 (stereo not given),inactive,–
CSC(=O)c1c(C(F)F)nc(C(F)(F)F)c(C(=O)SC)c1CC(C)C,inactive,–
CCOc1cc(C(C)(C)C)ccc1C1COC(c2c(F)cccc2F)=N1 (stereo not given),inactive,–
COC(=O)N(C(=O)N1CO[C@@]2(C(=O)OC)Cc3cc(Cl)ccc3C2=N1)c1ccc(OC(F)(F)F)cc1,inactive,–
CC(C)N1C(=O)c2ccccc2NS1(=O)=O,inactive,–
CCCC(=NOCC)C1=C(O)CC(CC(C)SCC)CC1=O (stereo not given),inactive,–
C=CCOC(=O)C(C)(C)OC(=O)c1cc(-n2c(=O)cc(C(F)(F)F)n(C)c2=O)ccc1Cl,inactive,–
CC(C)Oc1cccc(NC(=O)c2ccccc2C(F)(F)F)c1,inactive,–
CC(C)NC(=O)N1CC(=O)N(c2cc(Cl)cc(Cl)c2)C1=O,inactive,–
CC(C)(C)C(=O)C(Oc1ccc(Cl)cc1)n1cncn1 (stereo not given),inactive,–
CC1(C)CCC(=Cc2ccc(Cl)cc2)C1(O)Cn1cncn1 (stereo not given),inactive,–
COCC(=O)N(c1c(C)cccc1C)C(C)C(=O)OC (stereo not given),inactive,–
CCOc1nc(F)cc2nc(S(=O)(=O)Nc3c(Cl)cccc3Cl)nn12,inactive,–
COP(=O)(OC)O/C(C)=C/C(=O)N(C)C,inactive,–
CC(C)N1C(=O)N(c2ccccc2)CSC1=NC(C)(C)C,inactive,–
